Here are results for 18 molecules from PubChem BioAssay.

The source made the active and inactive calls. Unless noted, how the calls were made is not given here.

Test [1] deals with XIP peptide (Xip251-270) binding. The test is described as follows: small-molecule binders of XIP peptide, primary screen, biochemical, small-molecule microarray, fluorescence 635/667 nm, 0.1 µg/mL protein (AID 1182). To be noted: fluorescent protein binding, 635 nm, higher = more signal, called active from +8 up or from −8 down.
Another test has as its system XIP peptide (Xip251-270). The test is described as follows: small-molecule binders of XIP peptide, primary screen, biochemical, small-molecule microarray, fluorescence 635/667 nm, 0.5 µg/mL protein (AID 1183). To be noted: small-molecule microarray binding, fluorescence 635 nm; higher = more signal.
Test [2] in a line: Plasmodium falciparum growth inhibition, primary screen, strain 3D7, DAPI fluorescence, 100 nL (AID 1184).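 Further: parasites grown inside human red blood cells in medium with human serum.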 The note with it: P. falciparum 3D7 growth, 3 d, higher = more signal.
In test [3] the target is Homeobox protein Hox-A13 (Mus musculus) (UniProt Q62424). Nature of the test: inhibitors of HoxA13-DNA binding, primary screen, biochemical, fluorescence polarization, labeled oligonucleotide (AID 1185). The note with it: 15 min, higher = more signal, called active from +8 up or from −8 down. (Polarisation of emitted light reports the rotation of a fluorescent probe.)
Sequence of Homeobox protein Hox-A13 (Mus musculus) (Q62424 whole entry, looked up): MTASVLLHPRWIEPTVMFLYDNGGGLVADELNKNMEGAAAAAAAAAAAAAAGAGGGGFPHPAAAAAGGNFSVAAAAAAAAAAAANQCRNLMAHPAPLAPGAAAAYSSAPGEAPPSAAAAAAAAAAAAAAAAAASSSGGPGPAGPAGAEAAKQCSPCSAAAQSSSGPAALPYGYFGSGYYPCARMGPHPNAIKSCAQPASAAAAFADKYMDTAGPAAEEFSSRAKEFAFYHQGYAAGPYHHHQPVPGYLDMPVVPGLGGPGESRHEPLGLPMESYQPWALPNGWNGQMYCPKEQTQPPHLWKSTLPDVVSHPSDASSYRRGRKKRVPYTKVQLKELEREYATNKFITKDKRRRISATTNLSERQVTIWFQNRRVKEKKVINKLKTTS
The nature of test [4]: inhibitors of hydroxyurea-induced Chk1 phosphorylation, primary screen, imaging, HeLa, phospho-Chk1 antibody, percent positive cells (AID 1186). To be noted: hydroxyurea-induced phospho-Chk1 immunofluorescence imaging, higher = more signal.
Test [5] is described as follows: inhibitors of hydroxyurea-induced Chk1 phosphorylation, primary screen, imaging, HeLa, phospho-Chk1 nuclear intensity (AID 1187). To be noted: hydroxyurea-induced phospho-Chk1 immunofluorescence imaging, higher = more signal.

As to `CCCC=C(CCC)[C@@H](NP(=O)(c1ccccc1)c1ccccc1)c1ccc(-c2ccccc2)cc1`, the results for the composite z-score (in test [1]; with XIP peptide (Xip251-270)) were 0.356 (inactive) and 0.42, respectively. Also, the z-score is 0.0851 in test [2], -1.13 (inactive) in test [3], 0.175 (inactive) in test [4] and -0.0233 (inactive) in test [5].

On to `Cc1cc(C)c(C(O)C2C=CC3C(=O)N(c4ccccc4)C(=O)C3N2Nc2ccccc2F)c(C)c1` (stereo not drawn), for which the composite z-score is -0.121 (inactive) in test [1] and 0.863 with XIP peptide (Xip251-270). The z-score in test [2] is -0.286; in test [3], -1.39 (inactive); in test [4], 0.153 (inactive); in test [5] it was -0.0495 (inactive).

As to `COCCOC(=O)N1C(=O)[C@@]2(c3cc(C#CC4=CCCCC4)ccc31)[C@H](C(=O)Nc1nc3ccccc3s1)[C@H]1C(=O)O[C@H](c3ccccc3)[C@H](c3ccccc3)N1[C@@H]2c1ccc(O)cc1`, the composite z-score is -0.0082 (inactive) in test [1] and 0.751 in the test with XIP peptide (Xip251-270). The z-score in test [2] is -0.259; in test [3], -0.148 (inactive); in test [4], -0.0232 (inactive); in test [5], -0.0288 (inactive).

`CCCCCCc1nc(Cc2cc(OC)c(OC)c(OC)c2)cc2c1[Si](C(C)C)(C(C)C)OC2`: the values for the composite z-score (in test [1]; with XIP peptide (Xip251-270)) were 0.181 (inactive) and 0.0776, respectively. In addition, the z-score is -2.67 in test [2], -3.54 (inactive) in test [3], -1.16 (inactive) in test [4] and -0.743 (inactive) in test [5].

For `Cc1ccc(S[C@]2(C(=O)O)CC(=O)N(C3CCCCC3)[C@@H]2c2ccc(CO)cc2I)cc1`, the values for the composite z-score (in test [1]; with XIP peptide (Xip251-270)) were 2.84 (inactive) and 0.526, respectively. Moreover, the z-score is -0.348 in test [2], -5.25 (inactive) in test [3], 0.542 (inactive) in test [4] and 0.675 (inactive) in test [5].

As for `CCOC(=O)C1=CC[C@@H](c2ccccc2)N(S(=O)(=O)c2ccc(C)cc2)[C@H]1c1ccccc1`, the composite z-score in test [1] was 0.267 (inactive); in the test with XIP peptide (Xip251-270), 0.528. Also, the z-score in test [2] is -1.67; in test [3], 0.268 (inactive); in test [4], 0.339 (inactive); in test [5], -1.24 (inactive).

As for `CC(C)NC(=O)[C@@]1(c2ccc([N+](=O)[O-])cc2)CC(=O)N(C2CCCCC2)[C@@H]1c1ccc(CO)cc1`, the values for the composite z-score (in test [1]; with XIP peptide (Xip251-270)) were 1.15 (inactive) and 0.786, respectively. Moreover, the z-score was -0.385 in test [2], -3.11 (inactive) in test [3], 0.127 (inactive) in test [4] and 0.0865 (inactive) in test [5].

For `CCCNC(=O)[C@@]1(Sc2ccc(C)cc2)CC(=O)N(C2Cc3ccccc3C2)[C@@H]1c1ccc(CO)cc1I`, the composite z-score is 0.0241 (inactive) in test [1] and 0.733 in the test with XIP peptide (Xip251-270). Also, the z-score in test [2] was 0.441; in test [3] it was -2.68 (inactive); in test [4] it was 0.34 (inactive); in test [5] it was 0.78 (inactive).

In the case of `CN(C)C(=O)[C@]1(Cc2ccccc2CN=[N+]=[N-])N=C(c2ccc(OCCCO)cc2)O[C@@H]1c1ccccc1`, the composite z-score is 0.908 (inactive) in test [1] and 0.738 with XIP peptide (Xip251-270). The z-score was -2.78 in test [2], -6.11 (inactive) in test [3], -0.52 (inactive) in test [4] and -0.266 (inactive) in test [5].

As for `CCCC[C@@H](O)C1=C(COC)C[C@H]2C(=O)N(Cc3ccccc3)C(=O)[C@H]2[C@H]1CO`, the composite z-score is 1.47 (inactive) in test [1] and 0.782 with XIP peptide (Xip251-270). Besides, the z-score is 0.553 in test [2], -4.13 (inactive) in test [3], -0.187 (inactive) in test [4] and 0.274 (inactive) in test [5].

For `CCCCC[C@H]1OC[C@@]23C=C(Br)[C@@H](CC12)[C@@]1(CO1)C3=O` (stereo partly drawn), the composite z-score in test [1] is -0.311 (inactive); in the test on XIP peptide (Xip251-270), -0.332. The z-score is 1.66 in test [2], -2.47 (inactive) in test [3], -0.556 (inactive) in test [4] and -0.245 (inactive) in test [5].

Turning to `C=C[C@H](C)[C@H](OC(=O)Nc1ccc(SC)cc1)c1ccc(OCCO)cc1`, the composite z-score in test [1] is 2.81 (inactive); in the test on XIP peptide (Xip251-270), 0.232. Besides, the z-score in test [2] is -0.563; in test [3], -5.1 (inactive); in test [4] it was -1.34 (inactive); in test [5] it was -0.511 (inactive).

`COc1cc2c(cc1O)C(c1cccs1)N(Cc1cc3c(cc1Br)OCO3)CC2` (stereo not drawn): the composite z-score in test [1] is -0.177 (inactive); in the test with XIP peptide (Xip251-270) it was 0.867. For the same molecule, the z-score in test [2] was -1.57; in test [3], -1.01 (inactive); in test [4], -0.117 (inactive); in test [5], 0.128 (inactive).

Regarding `COC(=O)[C@@H]1N=C(c2ccc(OCCCO)cc2)O[C@@H]1C`, the composite z-score in test [1] was 0.0312 (inactive); with XIP peptide (Xip251-270), 0.232. The z-score in test [2] is 0.985; in test [3], -2.44 (inactive); in test [4], -0.749 (inactive); in test [5], -0.626 (inactive).

As to `CCC1=C2CN(Cc3ccccc3)[C@@H](C(=O)Cc3ccccc3)C2C=CCC1` (stereo partly drawn), the composite z-score is 0.932 (inactive) in test [1] and 0.758 in the test on XIP peptide (Xip251-270). Besides, the z-score in test [2] is -1.75; in test [3] it was -4.07 (inactive); in test [4] it was 0.313 (inactive); in test [5], -0.119 (inactive).

Consider `CCCC=C(CCC)[C@@H](NC(=O)c1cccs1)c1ccc(C(=O)OC)cc1`, for which the composite z-score in test [1] is -0.185 (inactive); with XIP peptide (Xip251-270), 0.285. The z-score was -0.417 in test [2], -0.907 (inactive) in test [3], -0.255 (inactive) in test [4] and -0.354 (inactive) in test [5].

Regarding `COc1ccc(C(=O)Nc2ccc(CN3C(=O)[C@]4(O[C@H](CC(=O)N5Cc6ccccc6C[C@H]5CO)[C@@H]([Si](C)(C)c5ccc(OC)cc5)[C@@H]4C)c4ccccc43)cc2)cc1`, the composite z-score in test [1] was 1.22 (inactive); in the test on XIP peptide (Xip251-270), 0.775. In addition, the z-score in test [2] is -2.31; in test [3] it was 0.247 (inactive); in test [4], 0.714 (inactive); in test [5] it was 0.329 (inactive).

For `O=c1cccc(-c2ccc([N+](=O)[O-])cc2)o1`, the composite z-score was 0.164 (inactive) in test [1] and -0.163 with XIP peptide (Xip251-270). Also, the z-score in test [2] is -0.799; in test [3], -0.755 (inactive); in test [4] it was -0.419 (inactive); in test [5], -0.202 (inactive).
